Bioassay records: PubChem BioAssay, several laboratories
Rows were chosen to be rich in hits. Some 1.6% of all compounds tested hit in one or more screens of this group.
Hsp70 activator – Hsp70 transcriptional activators, primary screen, cell-based, HeLa, Hsp70 promoter luciferase, luminescence, 10 µM; activation, % at 10 µM; 0.04% of 200,000 active; HeLa Hsp70 promoter luciferase reporter; scaled: vehicle 0, proteasome-inhibitor control 100%;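 active means activation above the mean across all tested compounds plus 3 SD, cutoff set per campaign, cut at about 5.5% in these data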
Wee1 degr inh – Wee1 degradation inhibitors, primary screen, cell-based, HeLa, Wee1K328M-luciferase, luminescence; Wee1-like protein kinase (Homo sapiens), P30291; HeLa Luc-Wee1K328M stability; 100% = proteasome inhibitor MG132 effect; reporter increase, % at 5 µM; 1.2% of 220,000 active; AID 1321, 2008;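 active means activation above the mean of all tested compounds plus 3 SD, set per screening run, cut at about 8.8% in these data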;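 further: cells exposed to compound for 20 h before luminescence read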
DTT redox prof – compounds producing H2O2 with reducing agent – biochemical, NIH compound library profiling, artefact control for MLSCN library redox annotation, primary screen; activation, % at 10 µM; 0.03% of 200,000 active; AID 878, 2007; DTT-dependent redox cycling H2O2, phenol red/HRP absorbance; 100% = 100 µM peroxide control, 0% = buffer;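 active means activation of at least 50% relative to the plate's high and low controls in the primary single-dose screen; inactive means activation below 50%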;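 further: compound incubated with DTT at 0.8 mM final as the reducing agent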
p97 inhibitor – inhibitors of human p97 ATPase, primary screen, biochemical. 0.42% of 220,000 active. inhibition, % at 8 µM. recombinant p97 ATPase, Kinase-Glo ATP luminescence, 3 h. Transitional endoplasmic reticulum ATPase (Homo sapiens), P55072; in the data active means inhibition above about 15%
HSV augment – enhancers of HSV replication in host cells, fold increase, host cell viability. HSV replication augmentation in cells. maximum fold increase. 0.005% of 220,000 active; in the data active means maximum fold increase above about 1.5; inconclusive means no clear call, values can overlap the other calls; tested in PC3 cells
Wee1 degr conf – Wee1 degradation inhibitors, confirmation, cell-based, HeLa, Wee1K328M-luciferase, luminescence, triplicate; shares compounds with Wee1 degr inh; HeLa Luc-Wee1K328M degradation; vehicle 0%, proteasome-blocked wells 100%; activation, % at 5 µM; 4% of 1,100 active; AID 1410, 2008; in the data active means activation above about 8.9%
Hits are given with their value.

Results for CN1CN(C)C(c2ccncc2)=C1c1ccncc1 ?
Wee1 degr inh: inactive; p97 inhibitor: inactive; HSV augment: inactive

Results for Cc1ccccc1-n1cc(-c2ccc(Br)cc2)nc1SCC(N)=O ?
Wee1 degr inh: 13; p97 inhibitor: inactive; HSV augment: inactive; Wee1 degr conf: inactive

What do the screens show for `O=[N+]([O-])c1cc(/C=N/N2CCN(Cc3ccccc3)CC2)ccc1Cl`?
Hsp70 activator: inactive; Wee1 degr inh: 15; DTT redox prof: inactive; p97 inhibitor: inactive; HSV augment: inactive; Wee1 degr conf: inactive

What do the screens show for `CCSc1nnc2n1C(C)(C)Cc1ccccc1-2`?
Hsp70 activator: inactive; Wee1 degr inh: inactive; DTT redox prof: inactive; p97 inhibitor: inactive

What do the screens show for `CCOC(=O)c1ccc(NC(=O)C(CC)(CC)C(=O)OCC)cc1`?
Hsp70 activator: inactive; Wee1 degr inh: 15.7; DTT redox prof: inactive; p97 inhibitor: inactive; HSV augment: inactive; Wee1 degr conf: inactive

What do the screens show for `CCOC(=O)C1=C(C)NC2=C(C(=O)C(C(=O)OCC)C(c3ccc(OC)cc3)C2)C1c1ccccn1` (configuration not stated)?
Hsp70 activator: inactive; Wee1 degr inh: inactive; DTT redox prof: inactive; p97 inhibitor: inactive; HSV augment: inactive

Results for COc1ccc(OCCn2c(=O)sc3ccccc32)cc1 ?
Hsp70 activator: inactive; Wee1 degr inh: 13.1; DTT redox prof: inactive; p97 inhibitor: inactive; HSV augment: inactive; Wee1 degr conf: inactive

How did O=C(CN(CC1CCCO1)C(=O)CCC(=O)Nc1ccccn1)NCC1CCCO1 (configuration not stated) do in these assays?
Hsp70 activator: inactive; Wee1 degr inh: inactive; DTT redox prof: inactive; p97 inhibitor: inactive; HSV augment: inactive

What do the screens show for `O=C(/C=C/c1cccnc1)/C=C/c1cccnc1`?
Wee1 degr inh: 18; p97 inhibitor: inactive; HSV augment: inactive; Wee1 degr conf: 22

Results for Cc1[nH]n2c(=O)cc(C(C)C)nc2c1-c1ccccc1 ?
Hsp70 activator: inactive; Wee1 degr inh: inactive; DTT redox prof: inactive; p97 inhibitor: inactive

Results for C#CCOC(=O)c1ccc(-n2cncn2)nc1 ?
Hsp70 activator: inactive; Wee1 degr inh: inactive; DTT redox prof: inactive; p97 inhibitor: inactive; HSV augment: inactive

Results for O=C(O)CCCCCN1C(=O)CSC1=S ?
Hsp70 activator: inactive; Wee1 degr inh: inactive; DTT redox prof: inactive; p97 inhibitor: inactive; HSV augment: inactive

What do the screens show for `C/C(=N\NC(=O)CCCNc1ccc(C)cc1)c1ccccn1`?
Hsp70 activator: inactive; Wee1 degr inh: inactive; DTT redox prof: inactive; p97 inhibitor: inactive; HSV augment: inactive

What do the screens show for `Cc1ccc(S(=O)(=O)NCC2CCC(C(=O)NCc3cccs3)CC2)cc1` (configuration not stated)?
Hsp70 activator: inactive; Wee1 degr inh: inactive; DTT redox prof: inactive; p97 inhibitor: inactive; HSV augment: inactive

Results for NNC(=O)c1ccc(COc2ccc3ccccc3c2)cc1 ?
Wee1 degr inh: 15; p97 inhibitor: inactive; HSV augment: inactive; Wee1 degr conf: inactive

How did Cc1ccc(C2NC(=O)Cc3ccccc32)cc1 (configuration not stated) do in these assays?
Hsp70 activator: inactive; Wee1 degr inh: 14; DTT redox prof: inactive; p97 inhibitor: inactive; HSV augment: inactive; Wee1 degr conf: inactive

Results for CCOC(=O)c1cnc2ccc(OC)cc2c1NCc1ccccc1 ?
Hsp70 activator: inactive; Wee1 degr inh: 13; DTT redox prof: inactive; p97 inhibitor: inactive; HSV augment: inactive; Wee1 degr conf: inactive

Results for Cc1ccc(NC(=O)CN(C)Cc2nc3ccccc3c(=O)[nH]2)c(Br)c1 ?
Hsp70 activator: inactive; Wee1 degr inh: 11; DTT redox prof: inactive; p97 inhibitor: inactive; HSV augment: inactive; Wee1 degr conf: inactive

What do the screens show for `COC(=O)c1ccc(NC(=O)CSc2nnc(C(C)NC(=O)c3ccccc3Cl)n2C)cc1` (configuration not stated)?
Hsp70 activator: inactive; Wee1 degr inh: 22; DTT redox prof: inactive; p97 inhibitor: inactive; HSV augment: inactive; Wee1 degr conf: inactive

Results for O=c1c2c(ncn2C2CCCC2)n(Cc2ccccc2)c(=O)n1CCOc1ccccc1 ?
Hsp70 activator: inactive; Wee1 degr inh: 14; DTT redox prof: inactive; p97 inhibitor: inactive; HSV augment: inactive; Wee1 degr conf: inactive

Results for Nc1nc2ccc(C(=O)Nc3ccccc3)cc2s1 ?
Hsp70 activator: inactive; Wee1 degr inh: 15; DTT redox prof: inactive; p97 inhibitor: inactive; HSV augment: inactive; Wee1 degr conf: inactive

How did CC1CCCCN1CC(=O)NC(=O)NCc1ccccc1 (configuration not stated) do in these assays?
Hsp70 activator: inactive; Wee1 degr inh: 18; DTT redox prof: inactive; p97 inhibitor: inactive; HSV augment: inactive; Wee1 degr conf: inactive

How did Cc1cccc(-c2nc(CSc3nc4c(c(=O)[nH]3)CCC4)c(C)o2)c1 do in these assays?
Hsp70 activator: inactive; Wee1 degr inh: 11.0; DTT redox prof: inactive; p97 inhibitor: inactive; Wee1 degr conf: inactive

Results for COC(=O)c1ccccc1NC(=O)Nc1cc(C)ccn1 ?
Hsp70 activator: inactive; Wee1 degr inh: inactive; DTT redox prof: inactive; p97 inhibitor: inactive; HSV augment: inactive

How did Cc1noc(C)c1COC(=O)C1COc2ccccc2O1 (configuration not stated) do in these assays?
Hsp70 activator: inactive; Wee1 degr inh: inactive; DTT redox prof: inactive; p97 inhibitor: inactive; HSV augment: inactive

What do the screens show for `S=C(NCc1ccc2c(c1)OCO2)NCc1ccc2c(c1)OCO2`?
Hsp70 activator: inactive; Wee1 degr inh: 12; DTT redox prof: inactive; p97 inhibitor: inactive; HSV augment: inactive; Wee1 degr conf: inactive

What do the screens show for `COc1ccc(C2c3ccc(O)cc3Oc3ncn4nc(-c5ccccn5)nc4c32)cc1OC` (configuration not stated)?
Wee1 degr inh: inactive; p97 inhibitor: inactive; HSV augment: inactive

Results for c1ccc(C2Nc3ccccc3-c3nc4ccccc4n32)nc1 (configuration not stated) ?
Hsp70 activator: inactive; Wee1 degr inh: inactive; DTT redox prof: inactive; p97 inhibitor: inactive; HSV augment: inactive

Results for O=C(CCNc1ccc(Br)cc1)c1cccc([N+](=O)[O-])c1 ?
Hsp70 activator: inactive; Wee1 degr inh: inactive; DTT redox prof: inactive; p97 inhibitor: inactive; HSV augment: inactive

How did CCCn1c(C)cc(C(=O)COc2ccc(C)nc2[N+](=O)[O-])c1C do in these assays?
Hsp70 activator: inactive; Wee1 degr inh: inactive; DTT redox prof: inactive; p97 inhibitor: inactive; HSV augment: inactive

Results for O=C1OCC2=C1C(c1ccc(Cl)cc1)CC(=O)N2c1ccc(F)cc1 (configuration not stated) ?
Hsp70 activator: inactive; Wee1 degr inh: 14; DTT redox prof: inactive; p97 inhibitor: inactive; HSV augment: inactive; Wee1 degr conf: inactive
